In PubChem BioAssay (EPA / NIEHS):
Inconclusive results are not listed. The source made the active and inactive calls. The calls were made as follows, unless noted: active = hit-call score of the fitted dose curve at least 0.9, where 1 is the maximum; inconclusive = response in the unintended direction; inactive = score below 0.9.

How the values were obtained:
[1] = molecular target: Retinoic acid receptor RXR-alpha (Homo sapiens) (UniProt P19793); assay: ATG_RXRa_TRANS: Attagene TRANS-FACTORIAL HepG2 Assay for human Retinoid X Receptor alpha (RXRa) (AID 2283012)
Procedure, shortened: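 Chimeric NR-GAL4 trans-activation in HepG2, 24 h treatment; reporter transcripts quantified by fluorescence on capillary electrophoresis, analysed for upward change from DMSO.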

[2] = molecular target: human Retinoid X Receptor beta (RXRb), RXRB (gene 6257) (UniProt P28702); assay: ATG_RXRb_TRANS: Attagene TRANS-FACTORIAL HepG2 Assay for human Retinoid X Receptor beta (RXRb) (AID 2283013)
Procedure, shortened: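 After a 24 h incubation with test chemical, transfected HepG2 cells carrying NR-Gal4 fusions and GAL4-UAS reporter transcription units yield RNA whose reporter cDNA is FAM-labelled, HpaI-cut and sized by capillary electrophoresis; increases over DMSO are scored.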

[3] = molecular target: human Thyroid Receptor alpha (THRa1), THRA (gene 7067) (UniProt P10827); assay: ATG_THRa1_TRANS: Attagene TRANS-FACTORIAL HepG2 Assay for human Thyroid Receptor alpha (THRa1) (AID 2283014)
Procedure, shortened: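 Reporter transcript induction, read by capillary electrophoresis of 6-FAM-labelled RT-PCR products, reflects activity of a transfected THRa1-Gal4 fusion in HepG2 liver cells. Cells were dosed for 24 h; activity was fitted in the positive direction against DMSO.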

[4] = molecular target: human Vitamin D Receptor (VDR), VDR (gene 7421) (UniProt P11473); assay: ATG_VDR_TRANS: Attagene TRANS-FACTORIAL HepG2 Assay for human Vitamin D Receptor (VDR) (AID 2283022)
Procedure, shortened: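 Steps: transfect HepG2 with GAL4-UAS-driven reporter constructs; dose compounds 24 h; isolate RNA, reverse-transcribe, PCR-amplify with 6-FAM-labelled primer extension and HpaI digestion; quantify fragments by capillary electrophoresis relative to DMSO.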

[5] = read-out: E-selectin (Homo sapiens) (UniProt P16581); assay: BSK_3C_Eselectin: BioMAP Diversity Plus: 3C Assay for Eselectin Biomarker Activity (AID 2283015; active = hit-call score of the fitted dose curve at least 0.9, where 1 is the maximum; inactive = score below 0.9;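 also: cell surface E-selectin protein quantified by ELISA 24 h after dosing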); details: primary human endothelial cells (HUVEC); actives raise or lower the signal
Procedure, shortened: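 ELISA read-out of E-selectin on endothelial monolayers after 24 h chemical treatment. Human umbilical vein primary cells served as the system, with DMSO defining baseline activity for bidirectional fitting.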

[6] = read-out: Interleukin-1 alpha (IL1a), IL1A (gene 3552); assay: BSK_BE3C_IL1a: BioMAP Diversity Plus: BE3C Assay for Interleukin-1 alpha (IL1a) Biomarker Activity (AID 2283016; active = hit-call score of the fitted dose curve at least 0.9, where 1 is the maximum; inactive = score below 0.9); details: primary human bronchial epithelial cells; actives raise or lower the signal
Procedure, shortened: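 Measured in human lung primary bronchial epithelial cells: IL-1a by ELISA at 24 h after dosing, with bidirectional fitting against DMSO.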

[7] = read-out: Monocyte Chemoattractant Protein-1 (MCP1), CCL2 (gene 6347); assay: BSK_3C_MCP1: BioMAP Diversity Plus: 3C Assay for Monocyte Chemoattractant Protein-1 (MCP1) Biomarker Activity (AID 2283017; active = hit-call score of the fitted dose curve at least 0.9, where 1 is the maximum; inactive = score below 0.9); details: primary human endothelial cells (HUVEC); actives raise or lower the signal
Procedure, shortened: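 ELISA read-out of MCP-1 from human umbilical vein endothelial cell cultures harvested 24 h post-dosing. Gain or loss of signal was fitted relative to DMSO.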

[8] = read-out: Monocyte Chemoattractant Protein-1 (MCP1), CCL2 (gene 6347); assay: BSK_4H_MCP1: BioMAP Diversity Plus: 4H Assay for Monocyte Chemoattractant Protein-1 (MCP1) Biomarker Activity (AID 2283018; active = hit-call score of the fitted dose curve at least 0.9, where 1 is the maximum; inactive = score below 0.9); details: primary human endothelial cells (HUVEC); actives raise or lower the signal
Procedure, shortened: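 Primary human umbilical vein endothelium is exposed to chemical for 24 h before MCP-1 is assayed by ELISA. Concentration-response fitted bidirectionally relative to DMSO.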

[9] = read-out: Human Leukocyte Antigen - DR isotype (HLADR), HLA-DRA (gene 3122); assay: BSK_3C_HLADR: BioMAP Diversity Plus: 3C Assay for Human Leukocyte Antigen - DR isotype (HLADR) Biomarker Activity (AID 2283019; active = hit-call score of the fitted dose curve at least 0.9, where 1 is the maximum; inactive = score below 0.9;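 also: ELISA of cell-surface HLA-DR on HUVEC 24 h after dosing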); details: primary human endothelial cells (HUVEC); actives raise or lower the signal
Procedure, shortened: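 ELISA readout of surface HLA-DR on human umbilical vein endothelium, taken 24 h after chemical treatment. Gain- and loss-of-signal were both fitted relative to DMSO.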

[10] = read-out: Interleukin-8 (IL8), CXCL8 (gene 3576); assay: BSK_3C_IL8: BioMAP Diversity Plus: 3C Assay for Interleukin-8 (IL8) Biomarker Activity (AID 2283020; active = hit-call score of the fitted dose curve at least 0.9, where 1 is the maximum; inactive = score below 0.9); details: primary human endothelial cells (HUVEC); actives raise or lower the signal
Procedure, shortened: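 Using DMSO-treated wells as the baseline, bidirectional curve fitting was applied to ELISA-measured IL-8 from human umbilical vein endothelial cultures sampled 24 h after compound addition.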

[11] = read-out: Monokine induced gamma interferon (MIG), CXCL9 (gene 4283); assay: BSK_3C_MIG: BioMAP Diversity Plus: 3C Assay for Monokine induced gamma interferon (MIG) Biomarker Activity (AID 2283021; active = hit-call score of the fitted dose curve at least 0.9, where 1 is the maximum; inactive = score below 0.9); details: primary human endothelial cells (HUVEC); actives raise or lower the signal
Procedure, shortened: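 ELISA-measured MIG in dosed HUVEC 3C cultures at 24 h, analysed by bidirectional fitting with DMSO defining baseline activity.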

[12] = BSK_3C_SRB: Viability Assessment in the BioMAP Diversity Plus: 3C Assay (AID 2283023; active = hit-call score of the fitted dose curve at least 0.9, where 1 is the maximum; inactive = score below 0.9;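 also: fitted both ways against DMSO so a hit may be signal rise or drop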); details: primary human endothelial cells (HUVEC)
Procedure, shortened: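 Absorbance at 560 nm of sulforhodamine B-stained (0.1%) total protein served as a cytotoxicity readout in human umbilical vein endothelial cells, 24 h after chemical treatment. Signal was fitted bidirectionally relative to DMSO.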

[13] = read-out: Matrix Metallopeptidase 1 (MMP1), MMP1 (gene 4312); assay: BSK_BE3C_MMP1: BioMAP Diversity Plus: BE3C Assay for Matrix Metallopeptidase 1 (MMP1) Biomarker Activity (AID 2283024; active = hit-call score of the fitted dose curve at least 0.9, where 1 is the maximum; inactive = score below 0.9); details: primary human bronchial epithelial cells; actives raise or lower the signal
Procedure, shortened: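 In this multiplexed primary-cell system, human bronchial epithelium received chemicals for 24 h before an ELISA for MMP1. Values reflect bidirectional fits normalised to the DMSO baseline.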

[14] = read-out: Pselectin, SELP (gene 6403); assay: BSK_4H_Pselectin: BioMAP Diversity Plus: 4H Assay for Pselectin Biomarker Activity (AID 2283026; active = hit-call score of the fitted dose curve at least 0.9, where 1 is the maximum; inactive = score below 0.9); details: primary human endothelial cells (HUVEC); actives raise or lower the signal
Procedure, shortened: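 Bidirectional fits against DMSO gave the endpoint. Cells: primary human umbilical vein endothelium, chemical-treated for 24 h before ELISA detection of P-selectin.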

[15] = BSK_4H_SRB: Viability Assessment in the BioMAP Diversity Plus: 4H Assay (AID 2283027; active = hit-call score of the fitted dose curve at least 0.9, where 1 is the maximum; inactive = score below 0.9;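 also: cells exposed to compound for 24 h before staining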); details: primary human endothelial cells (HUVEC)
Procedure, shortened: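 Cytotoxicity read-out in primary human endothelial cells: after 24 h compound exposure, cells were TCA-fixed (10%), stained with 0.1% SRB and absorbance taken at 560 nm. Values fitted in both directions relative to DMSO.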

[16] = read-out: Urokinase-type plasminogen activator receptor (uPAR), PLAUR (gene 5329); assay: BSK_4H_uPAR: BioMAP Diversity Plus: 4H Assay for Urokinase-type plasminogen activator receptor (uPAR) Biomarker Activity (AID 2283030; active = hit-call score of the fitted dose curve at least 0.9, where 1 is the maximum; inactive = score below 0.9); details: primary human endothelial cells (HUVEC); actives raise or lower the signal
Procedure, shortened: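 Cell-surface uPAR ELISA signal, measured 24 h after dosing human umbilical vein endothelial cells, was analyzed with bidirectional fitting relative to DMSO. Parallel SRB staining of total protein tracked overt cytotoxicity.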

[17] = read-out: Vascular endothelial growth factor receptor 2 (Homo sapiens) (UniProt P35968); assay: BSK_4H_VEGFRII: BioMAP Diversity Plus: 4H Assay for Vascular endothelial growth factor receptor 2 (VEGFR2) Biomarker Activity (AID 2283031; active = hit-call score of the fitted dose curve at least 0.9, where 1 is the maximum; inactive = score below 0.9); details: primary human endothelial cells (HUVEC); actives raise or lower the signal
Procedure, shortened: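 ELISA read-out of VEGFRII in primary human umbilical vein endothelium, taken 24 h after chemical treatment. Responses are expressed relative to DMSO, with bidirectional fitting.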

[18] = read-out: Human Leukocyte Antigen - DR isotype (HLADR), HLA-DRA (gene 3122); assay: BSK_BE3C_HLADR: BioMAP Diversity Plus: BE3C Assay for Human Leukocyte Antigen - DR isotype (HLADR) Biomarker Activity (AID 2283032; active = hit-call score of the fitted dose curve at least 0.9, where 1 is the maximum; inactive = score below 0.9); details: primary human bronchial epithelial cells; actives raise or lower the signal
Procedure, shortened: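 BioMAP BE3C format: human bronchial epithelium, 24 h compound treatment, ELISA detection of HLA-DR, with bidirectional analysis relative to DMSO.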

Retinoic acid receptor RXR-alpha (Homo sapiens), sequence (P19793 whole entry, looked up, the tested form may be a part): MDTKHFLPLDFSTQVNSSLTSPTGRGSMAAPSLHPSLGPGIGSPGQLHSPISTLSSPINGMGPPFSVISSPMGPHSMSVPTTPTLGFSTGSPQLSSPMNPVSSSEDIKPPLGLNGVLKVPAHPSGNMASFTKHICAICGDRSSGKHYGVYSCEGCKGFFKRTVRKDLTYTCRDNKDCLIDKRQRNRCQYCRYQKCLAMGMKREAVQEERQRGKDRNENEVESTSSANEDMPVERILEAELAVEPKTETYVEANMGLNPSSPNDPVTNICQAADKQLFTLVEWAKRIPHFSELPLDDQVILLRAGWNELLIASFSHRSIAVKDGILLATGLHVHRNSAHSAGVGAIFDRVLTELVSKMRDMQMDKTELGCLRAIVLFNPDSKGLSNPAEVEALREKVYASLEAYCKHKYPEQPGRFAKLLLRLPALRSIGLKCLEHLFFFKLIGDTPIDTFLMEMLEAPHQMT
human Thyroid Receptor alpha (THRa1), THRA (gene 7067), sequence (P10827 whole entry, looked up, the tested form may be a part): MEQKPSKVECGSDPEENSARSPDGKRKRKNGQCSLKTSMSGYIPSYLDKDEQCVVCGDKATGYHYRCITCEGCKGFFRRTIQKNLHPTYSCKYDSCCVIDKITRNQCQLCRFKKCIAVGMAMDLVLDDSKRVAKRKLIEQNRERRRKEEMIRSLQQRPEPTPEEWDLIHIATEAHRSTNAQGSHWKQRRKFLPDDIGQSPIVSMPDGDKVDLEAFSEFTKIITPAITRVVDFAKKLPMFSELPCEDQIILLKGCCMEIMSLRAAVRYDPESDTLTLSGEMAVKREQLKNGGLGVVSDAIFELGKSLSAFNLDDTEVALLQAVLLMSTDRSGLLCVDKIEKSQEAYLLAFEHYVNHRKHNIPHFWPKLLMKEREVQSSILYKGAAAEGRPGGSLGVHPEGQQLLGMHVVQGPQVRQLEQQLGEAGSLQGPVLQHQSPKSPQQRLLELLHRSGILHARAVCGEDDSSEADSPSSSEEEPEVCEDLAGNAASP
human Retinoid X Receptor beta (RXRb), RXRB (gene 6257), sequence (P28702 whole entry, looked up, the tested form may be a part): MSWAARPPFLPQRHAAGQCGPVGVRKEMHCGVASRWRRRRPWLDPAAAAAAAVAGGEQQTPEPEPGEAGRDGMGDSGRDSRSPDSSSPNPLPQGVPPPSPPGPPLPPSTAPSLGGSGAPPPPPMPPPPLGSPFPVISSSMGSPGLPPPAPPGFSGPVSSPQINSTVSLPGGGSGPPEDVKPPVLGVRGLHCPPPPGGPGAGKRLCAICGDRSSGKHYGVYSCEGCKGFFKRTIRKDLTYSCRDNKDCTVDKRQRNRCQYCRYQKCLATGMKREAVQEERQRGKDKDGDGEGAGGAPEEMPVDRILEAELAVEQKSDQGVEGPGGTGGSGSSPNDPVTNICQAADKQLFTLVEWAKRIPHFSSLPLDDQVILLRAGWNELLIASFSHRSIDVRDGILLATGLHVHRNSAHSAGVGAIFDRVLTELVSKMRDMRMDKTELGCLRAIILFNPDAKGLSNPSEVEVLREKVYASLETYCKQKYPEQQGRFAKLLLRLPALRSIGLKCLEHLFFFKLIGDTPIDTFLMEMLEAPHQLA
human Vitamin D Receptor (VDR), VDR (gene 7421), sequence (P11473 whole entry, looked up, the tested form may be a part): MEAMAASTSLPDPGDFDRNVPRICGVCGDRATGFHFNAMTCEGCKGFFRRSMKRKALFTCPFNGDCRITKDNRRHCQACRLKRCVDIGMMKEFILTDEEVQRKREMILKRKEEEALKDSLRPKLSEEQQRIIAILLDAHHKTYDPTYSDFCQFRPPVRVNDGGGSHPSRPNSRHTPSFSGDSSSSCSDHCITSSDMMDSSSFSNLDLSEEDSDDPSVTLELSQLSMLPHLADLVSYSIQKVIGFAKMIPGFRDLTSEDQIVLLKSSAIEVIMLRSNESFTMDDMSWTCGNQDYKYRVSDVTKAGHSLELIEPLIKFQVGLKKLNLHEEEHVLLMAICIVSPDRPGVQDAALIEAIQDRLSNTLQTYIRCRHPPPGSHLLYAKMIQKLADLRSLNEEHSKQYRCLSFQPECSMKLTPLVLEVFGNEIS
E-selectin (Homo sapiens), sequence (P16581 whole entry, looked up): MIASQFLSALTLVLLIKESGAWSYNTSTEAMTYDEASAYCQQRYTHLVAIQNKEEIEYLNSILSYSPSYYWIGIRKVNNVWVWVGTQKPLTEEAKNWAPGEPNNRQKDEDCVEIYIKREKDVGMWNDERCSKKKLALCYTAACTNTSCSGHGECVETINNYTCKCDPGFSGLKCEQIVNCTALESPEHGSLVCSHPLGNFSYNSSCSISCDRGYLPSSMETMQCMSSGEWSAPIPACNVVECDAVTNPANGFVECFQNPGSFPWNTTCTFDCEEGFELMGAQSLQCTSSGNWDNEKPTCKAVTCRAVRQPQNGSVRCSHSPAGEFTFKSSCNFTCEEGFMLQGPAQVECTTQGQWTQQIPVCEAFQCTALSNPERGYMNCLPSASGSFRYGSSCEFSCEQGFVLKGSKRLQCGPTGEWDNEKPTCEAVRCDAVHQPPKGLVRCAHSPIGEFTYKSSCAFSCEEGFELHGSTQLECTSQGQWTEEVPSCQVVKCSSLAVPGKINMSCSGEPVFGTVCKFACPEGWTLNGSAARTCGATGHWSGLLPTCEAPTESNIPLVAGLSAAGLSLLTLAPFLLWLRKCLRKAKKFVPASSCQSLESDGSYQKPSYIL

Q: For `Cc1cc(C)c(C)c(O)c1`, which outcome [1] is on record?
A: inactive

Q: What about the outcome [2] of the same molecule?
A: inactive

Q: What about the outcome [3] of the same molecule?
A: inactive

Q: What about the outcome [4] of the same molecule?
A: inactive

Q: What does the source list for `C=C(C)C(=O)OCCOc1ccccc1`?
A: AC50 [1]: 26.5 µM (active); outcome [2]: inactive; outcome [4]: inactive

Q: For `CCC(C)OC(=O)c1ccc(O)cc1` (stereo not drawn), which outcome [1] is on record?
A: inactive

Q: What about the AC50 [2] of the same molecule?
A: 70.8 µM (active)

Q: And the outcome [3]?
A: inactive

Q: What about the outcome [4] of the same molecule?
A: inactive

Q: Which outcome [1] does the source give for `O=CN1CCCCC1` here?
A: inactive

Q: And the outcome [2]?
A: inactive

Q: What about the outcome [4] of the same molecule?
A: inactive

Q: With `O=C1Nc2ccccc2C1(c1ccc(O)cc1)c1ccc(O)cc1` as the molecule, how does the outcome [1] read?
A: inactive

Q: What about the outcome [2] of the same molecule?
A: inactive

Q: And the outcome [4]?
A: inactive

Q: For `Cc1ccc2oc(=O)ccc2c1`, which outcome [1] is on record?
A: inactive

Q: And the outcome [2]?
A: inactive

Q: And the outcome [3]?
A: inactive

Q: And the outcome [4]?
A: inactive

Q: What does the source list for `CCC(=O)Oc1ccc(/C(CC)=C(\CC)c2ccc(OC(=O)CC)cc2)cc1`?
A: outcome [1]: inactive; AC50 [2]: 2.92 µM (active); outcome [4]: inactive

Q: For `CC(C)C1=CC2=CC[C@@H]3[C@](C)(CCC[C@@]3(C)C(=O)O)[C@H]2CC1`, which outcome [1] is on record?
A: inactive

Q: And the outcome [2]?
A: inactive

Q: What about the outcome [3] of the same molecule?
A: inactive

Q: And the outcome [4]?
A: inactive

Q: For `CC(CC=O)c1ccccc1` (stereo not drawn), which outcome [1] is on record?
A: inactive

Q: What about the outcome [2] of the same molecule?
A: inactive

Q: What about the outcome [4] of the same molecule?
A: inactive

Q: Which outcome [1] does the source give for `O=S(=O)(Oc1ccc(Cl)cc1Cl)c1ccccc1` here?
A: inactive

Q: And the outcome [2]?
A: inactive

Q: What about the outcome [3] of the same molecule?
A: inactive

Q: What about the outcome [4] of the same molecule?
A: inactive

Q: With `N#CCc1ccc(Cl)cc1Cl` as the molecule, how does the outcome [1] read?
A: inactive

Q: What about the outcome [2] of the same molecule?
A: inactive

Q: What about the outcome [4] of the same molecule?
A: inactive

Q: For `Oc1ccc(Cl)cc1Cc1cc(Cl)ccc1O`, which outcome [1] is on record?
A: inactive

Q: What about the AC50 [2] of the same molecule?
A: 6.46 µM (active)

Q: And the outcome [3]?
A: inactive

Q: What about the outcome [4] of the same molecule?
A: inactive

Q: Which outcome [1] does the source give for `CCC(C)(C)C1CCCCC1OC(C)=O` (stereo not drawn) here?
A: inactive

Q: What about the AC50 [2] of the same molecule?
A: 74.1 µM (active)

Q: What about the outcome [4] of the same molecule?
A: inactive

Q: For `CN1C(=O)N(C)C(O)C1O` (stereo not drawn), which outcome [1] is on record?
A: inactive

Q: What about the outcome [2] of the same molecule?
A: inactive

Q: What about the outcome [5] of the same molecule?
A: inactive

Q: And the outcome [6]?
A: inactive

Q: And the outcome [7]?
A: inactive

Q: What about the outcome [8] of the same molecule?
A: inactive

Q: And the outcome [9]?
A: inactive

Q: What about the outcome [10] of the same molecule?
A: inactive

Q: What about the outcome [11] of the same molecule?
A: inactive

Q: What about the outcome [12] of the same molecule?
A: inactive

Q: And the outcome [13]?
A: inactive

Q: And the outcome [14]?
A: inactive

Q: And the outcome [15]?
A: inactive

Q: And the outcome [16]?
A: inactive

Q: And the outcome [17]?
A: inactive

Q: And the outcome [18]?
A: inactive

Q: With `O=C(O)Cc1c(Cl)ccc(Cl)c1Cl` as the molecule, how does the outcome [1] read?
A: inactive

Q: And the outcome [3]?
A: inactive
